Shown are actives, neighbours in structure and some others; about 12% of the full set was active somewhere.
Cycloheximide cs – counter-screen hit for Shiga toxin inhibitors, cycloheximide; cell reporter, cycloheximide protein synthesis inhibition counterscreen; max response, %; 300,000 compounds, 12% hits; in the data active = max response mostly above about 13%, no sharp cut-off; inactive = mostly below about 14%; also: read at 38.3 µM for the half of the compounds with a filed dose; 0% is about no effect
FMDV antiviral – antivirals against foot and mouth disease virus; FMDV antiviral cell-based qHTS; Potency, µM (series often up to 57.9 µM), for inactives: top-dose activity change, negative = inhibition, most hits filed as inhibitors; 410,000 compounds, 1.2% hits; AID 1159524; calls by dose curve; tested in HEK293T cells; also: read-out not given here; potency is read from the fitted curve at half-maximal effect; % is scaled to controls: 0 for no effect and ±100 for the full control effect; nearly all actives have a fitted effect of over 45% in size
Shiga inhibitor – inhibitors of Shiga toxin in Vero cells; Vero cells, Shiga toxin protein synthesis inhibition reporter; inhibition, % at 38.7 µM; 290,000 compounds, 9.2% hits; AID 2315; in the data active = inhibition mostly above about 28%, no sharp cut-off; inactive = mostly below about 43%; also: 0% is about no effect
Sm TGR inh – inhibitors of Schistosoma mansoni thioredoxin glutathione reductase; Q962Y6; Potency, µM (top dose mostly 114 µM), without a hit: at the highest dose activity change, negative = inhibition, usual class: inhibitors; purified TGR, DTNB reduction, TNB absorbance 405 nm; AID 485364; 360,000 compounds, 3% hits; active = well fitted inhibition curve with a large enough effect; inconclusive = small, poorly fitted or top-dose-only effect; inactive = no such curve, though single readings can be large or run the other way; also: potency is read from the fitted curve at half-maximal effect; % is scaled to controls: 0 for no effect and ±100 for the full control effect; nearly all actives have a fitted effect of over 60% in size
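Kinetic colorimetric format: TGR-catalysed, NADPH-driven DTNB reduction monitored via TNB absorbance. Enzyme dispensed at 20 nM; compound exposure 15 min at room temperature before reaction start.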
An asterisk follows results filed as active; ? = inconclusive; nt = no result given; [ ] = another dose, or the depositor's remark.

SMILES	Cycloheximide cs	FMDV antiviral	Shiga inhibitor	Sm TGR inh
Cc1ccc(NC2=Nc3ccccc3CS2)cc1	37.7*	-28.2%	30.4	-1.0%
Cc1ccc(CCNC(=O)c2ccc(CS(=O)(=O)Cc3ccccc3F)o2)cc1	0.6	?	-7.1	?
O=S(=O)(Nc1ccc(-c2nc3cccnc3s2)cc1)c1cc(F)ccc1F	36.7*	25.5%	67.3*	-4.5%
CC(=O)NCCNC(=O)CCCc1nnc2n(C)c(=O)c3sccc3n12	nt	-15.5%	nt	1.4%
CCOc1ccc(C2C(C(=O)c3ccco3)=C(O)C(=O)N2CCCn2ccnc2)cc1OC (stereo not given)	15.5*	-1.1%	11.5	-21.3%
O=C(c1cccnc1)C1CCCN(Cc2ccc3c(c2)CN(C(=O)c2cccs2)CCO3)C1 (stereo not given)	nt	-5.0%	nt	nt
CC(=O)NCCNc1nc(-c2cccc(C#N)c2)nc2ccccc12	nt	-4.5%	nt	nt
Cc1cnc(NC(=O)Nc2ccc(OCc3ccccc3)cc2)c(Br)c1	15.8*	4.6%	26.4	-2.9%
CC1CCN(C(=O)CSc2nc3ccccc3s2)CC1	33.6*	39.4%	45.4	0.0%
Cc1ccc(NCSc2ccc(Cl)cc2)cc1	nt	28.5%	nt	nt
Cc1nc2ccccc2nc1CN1CCOc2ccc(C(C)(O)COc3ccccc3)cc2C1 (stereo not given)	nt	2.7%	nt	nt
CCOc1ccccc1N(CC(=O)Nc1ccc(OC)c(Cl)c1)S(=O)(=O)c1ccccc1	nt	-7.1%	nt	1.9%
Cc1ccccc1OCc1ccc(-c2nc(C#N)c(N3CCC(C(N)=O)CC3)o2)o1	nt	-18.5%	nt	-6.8%
S=c1[nH]nc(-c2ccc3c(c2)OCO3)n1-c1ccccc1	-3.9	-7.3%	-8.0	-15.9%
Cc1c(/C(O)=C2/C(=O)C(=O)N(CCN3CCOCC3)C2c2cccs2)cnn1-c1ccccc1 (stereo not given)	39.9*	25.0%	85.9*	35.5µM*
CCOc1ccccc1NC(=O)CSc1cc(=O)n(CC)c2ccccc12	nt	-20.9%	nt	4.3%
O=C(Nc1ccncc1)Nc1cccc(F)c1	29.3*	-7.4%	66.6	-16.8%
O=C(N/N=C/c1ccc2nccnc2c1)c1ccncc1	18.3	11.3%	11.4	31.5%
Cn1c(NCCN2CCCC2)nc2cc(-c3ccccc3)sc2c1=O	nt	-1.3%	nt	nt
Cn1c(CC(=O)Nc2ccccc2)nnc1SCC(=O)Nc1ccc(N2CCOCC2)cc1	39.3*	25.9%	29.3	0.7%
O=C(/C=C/Nc1ccc(Br)cc1F)c1ccco1	11.9	10µM*	29.3	-21.5%
CN1CCN(c2ncc3ncc(=O)n(-c4ccccc4)c3n2)CC1	nt	-4.3%	nt	nt
O=C(N/N=C\c1ccncc1)c1ccc(Cl)s1	14.9	48.0%	24.6	4.3%
O=C(OCCc1cc2ccccc2c(=O)o1)c1ccccc1C(F)(F)F	nt	-27.3%	nt	-19.2%
COc1cc(/C=C2/SC(=O)NC2=O)ccc1OC(=O)c1ccco1	-2.8	-19.8%	-5.0	0.8%
SMILES	Cycloheximide cs	FMDV antiviral	Shiga inhibitor	Sm TGR inh
Nn1nnc2ccccc21	13.9*	24.2%	23.7	-7.5%
O=c1c2ccccc2nc(/C=C/c2ccc([N+](=O)[O-])o2)n1CCCO	17.7*	?	26.7	17.8µM*
CCOc1ccc(N(CC(=O)NCc2ccccc2)S(C)(=O)=O)cc1	26.3*	36.3%	68.1*	3.2%
Cc1cccc(Cc2c(C)nc3nc(SCc4cccc(F)c4)nn3c2C)c1	nt	-12.5%	nt	-0.2%
COc1ccc(CCN2C(=S)NC3CC2(C)Oc2ccc([N+](=O)[O-])cc23)cc1OC (stereo not given)	-4.8	25.1µM*	-6.5	-3.7%
CCC(=O)N1CCc2cc(Br)cc(S(=O)(=O)N3CCCC(C(=O)NCc4ccccc4)C3)c21 (stereo not given)	nt	0.0%	nt	0.5%
Cc1nc2ccc(-c3nc4cc(N)ccc4o3)cc2[nH]1	20.8*	0.0%	26.7*	-25.2%
Cc1cccc(C(=O)Nc2ccc(N3CCN(c4ccc(C(F)(F)F)cn4)CC3)nc2)c1	-1.7	-15.4%	-2.8	3.2%
COc1ccc(-c2noc(N3CCC(C(=O)Nc4ccc(F)cc4)CC3)n2)cc1	-2.3	-22.1%	4.2	2.5%
Cc1cccc(N(Cc2cc3ccc(C)cc3[nH]c2=O)C(=O)c2ccco2)c1	-1.2	-17.3%	-2.3	4.47µM*
O=C(CSc1nc(=O)[nH]c2c1CCCC2)Nc1ccc(Cl)c(Cl)c1	nt	0.0%	nt	-19.0%
CCOC(=O)c1c(C)c(C(=O)NCc2cccnc2)c(C)n1C	7.7	-18.1%	9.4	8.5%
Cc1ccc(/C=C2\C(=O)NC(=S)N(c3ccc(F)cc3)C2=O)o1	1.0	31.6µM*	11.1	1.58µM*
COc1ccc(CCNC(=O)C(CC(C)C)N2Cc3ccccc3C2=O)c(OC)c1OC (stereo not given)	nt	-2.8%	nt	3.0%
CCn1nccc1C(=O)Nc1ccc(Cl)cc1Cl	22.6*	16.9%	40.4*	-0.6%
COc1ccc(-c2cc(C)no2)cc1S(=O)(=O)NCc1ccco1	nt	68.8%	nt	31.6µM*
O=C(CSc1nnnn1-c1ccc2c(c1)OCCO2)c1cccc2c1OCCO2	32.6*	26.3%	64.7	-4.0%
CC(C)c1ccc(C2NC(=O)c3ccccc3O2)cc1 (stereo not given)	19.3*	35.2%	101.1*	-8.6%
CN1CCOc2ccc(S(=O)(=O)N3CCN(S(=O)(=O)c4c(F)cccc4F)CC3)cc21	-0.3	nt	-2.0	-4.3%
CN(C)/C=C/C(=O)c1cccc([N+](=O)[O-])c1	9.9	3.8%	-3.8	-20.3%
Cc1cccc(Cn2c(CNS(=O)(=O)c3ccc(C(C)C)cc3)nc3cccnc32)c1	nt	35.3%	nt	2.7%
Cc1ccc(NC(=O)CN2C(=O)CCn3nc(-c4cccn4C)cc32)c(Cl)c1	nt	2.8%	nt	-23.7%
CC(=O)N1CCc2c(sc3c2c(=O)n(Cc2ccccc2)c(=O)n3CC(=O)Nc2ccc(C)c(F)c2)C1	nt	-5.3%	nt	-10.1%
CCOc1cc(-c2ccc(OC(=O)c3ccc(C)cc3)c(OC)c2)cc(=O)c2c(C)oc(C)c12	nt	25.1µM*	nt	-26.9%
Cc1ccccc1-c1nc2cc(N)ccc2o1	54.7*	-8.6%	87.1*	0.0%
SMILES	Cycloheximide cs	FMDV antiviral	Shiga inhibitor	Sm TGR inh
CCc1ccc(Nc2n[n+](-c3ccccc3)c(-c3ccc(SC)cc3)s2)cc1	33.3*	-3.6%	34.2*	0.7%
O=C1CC(/C=C/c2cccnc2)=Nc2ccccc2N1	17.4*	-3.5%	30.0	3.0%
CCCCc1ccc(NC(=O)CSc2nc3ccccc3nc2N2CCOCC2)cc1	nt	-8.0%	nt	-0.5%
C=C1C[C@H](OC(=O)C(C)(O)CCl)C2C(=C)C(=O)O[C@@H]2C2C1C[C@H](O)[C@]2(O)CCl (stereo not given in full)	nt	-2.5%	nt	nt
Cc1ccc(NC(=O)Cn2c(=O)n(Cc3ccccc3)c(=O)c3c2c2cc(C)ccc2n3C)cc1	nt	-11.9%	nt	10.4%
O=C(Nc1ccccc1)NC1CCS(=O)(=O)C1 (stereo not given)	-2.9	-24.2%	1.1	-3.7%
C=CCNc1nc(-c2sc(NC(C)=O)nc2C)cs1	40.9*	26.5%	132.0*	-12.4%
CC(/C=N\NC(=O)Cn1cncn1)=C/c1ccc(C(C)C)cc1	24.2*	12.9%	80.8*	-5.3%

Source: PubChem BioAssay (National Center for Advancing Translational Sciences (NCATS))
